Results on 7 compounds are retold here after PubChem BioAssay.

Experiment [1] can be described thus: P. berghei load reduction in hepatocytes – cell-based, HepG2, luciferase luminescence, HepG2 viability, primary screen (AID 624349; in the data active means parasite load remaining mostly below about 12%, no sharp cut-off; inactive means mostly above about 10%;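 further: 100% = mean of DMSO negative control wells on the same plate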). To be noted: P. berghei liver stage in HepG2, luciferase luminescence, concentration not given here; parasite load remaining: stronger effect = lower value; viability: measured here: HepG2 viability without parasites.
Experiment [2] can be described thus: EMT-state selective cytotoxicity in co-culture – imaging, PC-3E GFP, TEM4-18 mCherry, primary screen (AID 1345086;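 active means compounds killing one labelled cell type while sparing the other, by normalised counts and ratio limits, not self-fluorescent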;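 on all read-outs here: cells exposed to compound for 72 h before imaging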;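 on red/green cell ratio (normalised): normalised mesenchymal count divided by normalised epithelial count so high means epithelial killing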). The conditions noted are these: PC-3E GFP / TEM4-18 mCherry co-culture, imaging cell counts, at 1 µM; for red/green cell ratio (normalised): actives lie on both sides.
A short description of experiment [3]: viability loss with induced miR-34 in A549 – imaging, A549 dox-inducible miR-34, nuclei and caspase counts, primary screen (AID 1347080;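 active means compounds whose cell count with miR-34 switched on is under 0.7 times the count with it off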). The conditions noted are these: A549 miR-34 inducible, Hoechst nuclei count, 48 h.
Experiment [4] in a line: compounds altering circadian rhythm period length – cell-based, LOPAC library, luminescence reporter (AID 2774).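 Further: values are relative to mean of DMSO wells on each plate.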 The conditions noted are these: circadian reporter cells, at 7 µM, actives lie on both sides.
Experiment [5] relates to Hepatitis C virus NS3 helicase. As to the kind of experiment: blockers of NS3h binding to ssDNA – biochemical, fluorescence polarization, LOPAC1280 library, primary screen (AID 687035; in the data active means inhibition above about 37%). To be noted: Purified HCV NS3 helicase, Cy5-dT15 ssDNA binding fluorescence polarization; stronger effect = higher value; concentration not given here.
The nature of experiment [6]: compounds altering Cy5-DNA-NS3h complex signal – biochemical, LOPAC1280, artefact control for HCV NS3 helicase inhibitor project (AID 687037). The conditions noted are these: Cy5-DNA-NS3h complex fluorescence interference counterscreen. For orientation: Counterscreens check selectivity or assay interference.
The test system of experiment [7] is Aerobactin synthetase IucA (Klebsiella pneumoniae). The experiment in a line: inhibition of K. pneumoniae IucA enzyme – biochemical, Tocris library, absorbance (AID 1345561).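 Further: 100% = enzyme without compound and 0% = no enzyme.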 To be noted: purified IucA enzyme assay, absorbance (OD) read-out; stronger effect = lower value;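 tested at 8 µM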.
Experiment [8] relates to Aerobactin synthetase IucA (Klebsiella pneumoniae, hypervirulent). The experiment in a line: biochemical IucA inhibition screen of LOPAC library by absorbance (AID 1346212).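 Further: 100% = no compound wells and 0% = no enzyme wells.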 The conditions noted are these: IucA enzyme assay, absorbance (OD) readout; stronger effect = lower value;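 tested at 8 µM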.
Experiment [9] is described as follows: blockers of cellular phospholipid synthesis – cell-based, LOPAC library, screen 4, primary screen (AID 1347384). The conditions noted are these: animal cells, phospholipid biosynthesis inhibition screen; at 10 µM.
The nature of experiment [10]: galactose survival enhancers in mitochondrial complex I cybrids – cell-based, galactose medium, ATP luminescence, primary screen (AID 1645843;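 active means z-score of at least 1.8 in each of two replicates, scored against plate mean and spread of sample wells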;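 further: positive z means more ATP and so rescue of galactose-driven cybrid death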). To be noted: complex I mutant cybrid cells, 72 h, stronger effect = higher value.
The mark [11] stands for this setting: measured here: epithelial PC-3E GFP cell survival.
[12] abbreviates: measured here: mesenchymal TEM4-18 mCherry cell survival.
The mark [13] stands for this setting: measured here: relative caspase fold change +Dox/-Dox.
Setting [14] is: measured here: total cells with miR-34 induction, stronger effect = lower value.
Where [15] appears, read: measured here: total cells without miR-34 induction.

“And” between values parts separate entries of the source, which are not always exact repeats. Equal values may be shown once. The source made the active and inactive calls. Unless noted, how the calls were made is not given here.

A word on the viability: it is a read-out of living cells in per cent, often relative to untreated cells. On to `C#C[C@@H]1CC2C3CCC4=C[C@@H](OC(C)=O)CCC4C3CC[C@]2(C)[C@H]1OC(C)=O` (some centres undefined), for which the parasite load remaining in experiment [1] was 19.4% (inactive). Moreover, the viability in experiment [1] was 101%. In addition, the red/green cell ratio (normalised) in experiment [2] is 0.9 (inactive). Moreover, the normalised cell number in [2] (setting [11]) came out at 1.25; in experiment [2] (setting [12]), 1.12. Also, the values for the fold change in [3] (stronger effect = lower value) and in experiment [3] (setting [13]) were 0.854 (inactive) and 3.71, respectively. Besides, the cell count in experiment [3] (setting [14]) was 11300; in [3] (setting [15]) it was 13200.
As for `O=C(O)CCCO`, in experiment [1], the parasite load remaining was 64.2% (inactive). Moreover, in [1], the viability worked out at 92.7%. In addition, in experiment [2], the red/green cell ratio (normalised) is 1 (inactive). Moreover, the normalised cell number in experiment [2] (setting [11]) and in [2] (setting [12]) was 0.91 throughout. Also, the values for the fold change in experiment [3] (stronger effect = lower value) and in [3] (setting [13]) were 0.926 (inactive) and 0.797, respectively. The cell count in experiment [3] (setting [14]) stood at 11100; in experiment [3] (setting [15]), 11900.
What is called inhibition is the change of the read-out against control, counted positive when it falls. As usually defined, the remaining activity is the signal under treatment as a percentage of the control signal. Regarding `c1ccc2c(c1)[I+]c1ccccc1-2`, the period change in experiment [4] is -1.22 h (inactive). Moreover, in experiment [5], the inhibition was -5% (inactive). The fluorescence ratio (interference) in experiment [6] was 1 (inactive). Besides, the remaining activity was 106% (inactive) in experiment [7] and 103% (inactive) in [8]. For the same compound, the fold change in [3] (stronger effect = lower value) is 1.1 (inactive) and 0.717 (inactive) and 0.928 (inactive); in experiment [3] (setting [13]), 1.26 and 1.66 and 0.513. The cell count was 1170 and 692 and 1240 in experiment [3] (setting [14]); 1070 and 966 and 1340 in experiment [3] (setting [15]). Also, in [9], the result was active. Besides, in experiment [10], the z-score was -1.03 (inactive) and -1.25 (inactive).
With `CCC1(CC)C(=O)NC(=O)NC1=O`, the red/green cell ratio (normalised) in [2] was 0.85 (inactive). Further, the figures for the normalised cell number in experiment [2] (setting [11]) and in experiment [2] (setting [12]) were 0.92 and 0.78, respectively.
As for `c1ccc(CCCN2CCN(CCOC(c3ccccc3)c3ccccc3)CC2)cc1`, the period change in [4] is -0.025 h (inactive). Moreover, the inhibition in experiment [5] was 0% (inactive). The fluorescence ratio (interference) in [6] is 1 (inactive). The remaining activity in experiment [7] is 117% (inactive); in experiment [8], 104% (inactive). Also, the fold change in experiment [3] (stronger effect = lower value) was 1.21 (inactive) and 0.966 (inactive); in experiment [3] (setting [13]), 1.16 and 0.645. In addition, the cell count in experiment [3] (setting [14]) was 3120 and 2750; in [3] (setting [15]), 2580 and 2850. For the same compound, in experiment [9], the call was inactive. Further, the z-score in experiment [10] was -1.04 (inactive) and -1.21 (inactive).
With `COC(=O)[C@@H](N)CCCN=C(N)N[N+](=O)[O-]`, the period change in experiment [4] is -0.07 h (inactive). Moreover, in experiment [5], the inhibition is -2% (inactive). Besides, the fluorescence ratio (interference) in experiment [6] was 1 (inactive). The figures for the remaining activity in [7] and in [8] were 81.5% (inactive) and 117% (inactive), respectively. Also, the fold change was 1.06 (inactive) and 1.11 (inactive) and 0.952 (inactive) in [3] (stronger effect = lower value); 1.8 and 0.812 and 0.955 in [3] (setting [13]). Further, the cell count in experiment [3] (setting [14]) is 11200 and 5930 and 8740; in experiment [3] (setting [15]), 10600 and 5320 and 9180. The compound was called inactive in experiment [9]. Moreover, the z-score in experiment [10] was 0.23 (inactive) and 0.29 (inactive).
`Oc1ccc2c3c1O[C@H]1c4[nH]c5c(c4C[C@@]4(O)[C@@H](C2)N(CC2CC2)CC[C@]314)C[C@@]1(O)[C@H]2Cc3ccc(O)c4c3[C@@]1(CCN2CC1CC1)[C@H]5O4`: the period change in [4] is -0.025 h (inactive). Further, in [5], the inhibition is -2% (inactive). Moreover, the fluorescence ratio (interference) in experiment [6] is 1 (inactive). Besides, the remaining activity in [7] is 103% (inactive); in [8] it was 120% (inactive). The fold change in experiment [3] (stronger effect = lower value) was 1.09 (inactive) and 0.956 (inactive); in experiment [3] (setting [13]), 1.04 and 0.836. Further, the cell count in experiment [3] (setting [14]) is 10400 and 9420; in [3] (setting [15]), 9540 and 9850. The z-score in experiment [10] was 0.855 (inactive) and 1.22 (inactive).
